Source: PubChem
FadD28 FP inh: inhibitors of FadD28 bisubstrate probe binding, primary screen, biochemical, fluorescence polarization, single point; inhibition, % at 12.5 µM; hit rate 0.22% among 360,000; AID 588549, 2011; in the data active = inhibition above about 8.5%, passing the limit was not always enough
PfHsp40 rescue: rescue of yeast from PfHsp40 toxicity, primary screen, S. cerevisiae, ATP luminescence | S. cerevisiae expressing PfHsp40, growth rescue | growth rescue, % at 12.5 µM | hit rate 0.68% among 340,000; in the data active = growth rescue above about 28%, passing the limit was not always enough;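 also: yeast W303a lacking pdr1 and pdr3 grown in galactose medium; growth measured after three days at 30 °C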
Yp Topo-I inh: Yersinia pestis topoisomerase I inhibitors, primary screen, biochemical, cleavage product accumulation, plate reader, single point; DNA topoisomerase I (Yersinia pestis CO92); Y. pestis Topo-I cleavage product accumulation; activity, % at 10 µM; hit rate 0.064% among 360,000; in the data active = activity above about 50%, passing the limit was not always enough
PrP 5UTR inh: inhibition of PrP 5' UTR reporter expression. cell-based PrP 5' UTR mRNA reporter, plate reader. inhibition, % (test concentration not listed). hit rate 0.35% among 340,000. AID 488862, 2010; in the data active = inhibition above about 52%
Mtb BioA inh: M. tuberculosis BioA enzyme inhibitors, primary screen, biochemical, plate reader, single point, HTS; inhibition, % at 9.99 µM; hit rate 0.096% among 360,000; 7,8-diaminopelargonic acid synthase BioA (Mycobacterium tuberculosis); purified M. tuberculosis BioA enzyme; in the data active = inhibition above about 40%
Each line names hits and unclear results; the compound was inactive in the other large screens. In the library only some 1.1% were active in any assay of this set; here they are far more common.

CCc1ccc(C(C)NC(=O)c2cc(C)oc2C)cc1 (configuration not stated)	PfHsp40 rescue 47
Cc1cccc(Nc2nc(-c3ccccn3)cs2)n1	PfHsp40 rescue 512 (no result: PrP 5UTR inh)
Cc1cccc(/N=C/c2c(O)ccc3oc4c(c23)CCCC4)n1	none
C[C@H]1CN([C@@H](C)CO)C(=O)c2cc(NC(=O)Cn3cnnn3)ccc2O[C@@H]1CN(C)Cc1ccc2c(c1)OCO2	none (no result: FadD28 FP inh, PfHsp40 rescue, Yp Topo-I inh, PrP 5UTR inh)
COC(=O)C[C@@H]1CC[C@H]2[C@@H](COc3ccc(NC(=O)c4ccccc4)cc3C(=O)N2C)O1	none (no result: FadD28 FP inh, PfHsp40 rescue, Yp Topo-I inh, PrP 5UTR inh)
O=[N+]([O-])c1ccc(-c2cnc(SCc3ccccc3Cl)[nH]2)cc1	PfHsp40 rescue 149 (no result: Mtb BioA inh)
CCOc1ccc(CCNC(=O)c2ccc3c(=O)[nH]c4c(C(=O)NC(C)C)sc(=S)n4c3c2)cc1	FadD28 FP inh 21.3
CCOC(=O)c1ccc(N2C(=O)CC(N3CCN(Cc4ccccc4)CC3)C2=O)cc1 (configuration not stated)	none
O=C(N/N=C/c1ccncc1)c1cc2ccccc2cc1O	PfHsp40 rescue 187
O=c1cc(-c2ccccc2Cl)oc2c(NS(=O)(=O)c3cc(Cl)cc(Cl)c3O)ccc(O)c12	FadD28 FP inh 13
O=C(C(Sc1ccccc1)c1ccccc1)N1CCN(c2ccccc2F)CC1 (configuration not stated)	Yp Topo-I inh 55
CCN(C(=O)c1cnc2scc(C)n2c1=O)c1ccccc1C	PfHsp40 rescue 40
C[C@H](CO)N1C[C@H](C)[C@H](CN(C)S(=O)(=O)c2cccs2)Oc2ccc(NC(=O)Nc3ccc(C(F)(F)F)cc3)cc2C1=O	none (no result: FadD28 FP inh, PfHsp40 rescue, Yp Topo-I inh, PrP 5UTR inh)
Cc1cccc(OCC(=O)NCc2ccccc2)c1	none
C[C@H](CO)N1C[C@H](C)[C@@H](CN(C)S(=O)(=O)c2cccs2)Oc2ccc(NC(=O)Nc3ccc(C(F)(F)F)cc3)cc2C1=O	FadD28 FP inh 27
C[C@H]1CN([C@@H](C)CO)C(=O)c2cc(C#Cc3ccccc3)cnc2O[C@@H]1CN(C)S(=O)(=O)c1ccccc1F	none (no result: FadD28 FP inh, PfHsp40 rescue, Yp Topo-I inh, PrP 5UTR inh)
COc1ccc(S(=O)(=O)N(CC(=O)N/N=C/c2cccs2)c2ccc(C)cc2)cc1OC	none
COc1ccc(O)c(C(=O)CC(=O)c2ccccc2C)c1	PfHsp40 rescue 314
C[C@@H]1CN([C@H](C)CO)C(=O)c2cc(NC(=O)Nc3ccc(F)cc3)ccc2O[C@@H]1CN(C)C(=O)Nc1ccccc1	none (no result: FadD28 FP inh, PfHsp40 rescue, Yp Topo-I inh, PrP 5UTR inh)
COc1ccc(N2C(=O)CC(SCc3ccc(Cl)cc3)C2=O)cc1 (configuration not stated)	PfHsp40 rescue 70 (no result: Mtb BioA inh)
CCNC(=O)CCSc1nc2cc(Cl)ccc2o1	PfHsp40 rescue 111
C=CCC[C@H](Cc1ccc(F)cc1)C(=O)OC[C@@H](Cc1c[nH]c2ccccc12)NC(=O)[C@@H](CC=C)CC(=O)NCCO	PfHsp40 rescue 57
COCc1cc(C)nc(SCc2ccc(Cl)cc2)c1C#N	none (no result: FadD28 FP inh)
CC(C)C[C@H]1CNC(=S)N1C[C@H]1CCCN1C[C@H](Cc1ccccc1)N1C[C@H](Cc2ccc(O)cc2)N(CC2CCCCC2)C1=S	none (no result: PfHsp40 rescue, Yp Topo-I inh, PrP 5UTR inh)
Cc1ccc(C(=O)NC(=S)Nc2ccccc2C(F)(F)F)cc1C	PfHsp40 rescue 32
COc1ccc(NCc2nc3ccccc3n2CCOc2ccc(C)cc2)cc1	PfHsp40 rescue 75 (no result: Mtb BioA inh)
Cc1ccc(C(C)NC(=S)NCc2ccc(F)cc2)cc1C (configuration not stated)	none
CCOC(=O)c1c(SC)[nH]c2c(Cl)cccc2c1=O	PfHsp40 rescue 92.5
CC(=O)N(c1ccccc1)c1c(F)c(F)c(F)c(F)c1F	PfHsp40 rescue 34
COCC(=O)Oc1c(S(=O)(=O)c2ccc(C)cc2)c(C)nn1-c1ccccc1	PfHsp40 rescue 157.3
CC(CNC(=O)C1CCCCC1)NC(=O)C1CCCCC1 (configuration not stated)	PfHsp40 rescue 80 (no result: Mtb BioA inh)
C[C@@H]1CN([C@H](C)CO)C(=O)c2cc(NC(=O)Cc3cn(C)c4ccccc34)ccc2O[C@H]1CN(C)C(=O)Nc1ccc(F)cc1	none (no result: FadD28 FP inh, PfHsp40 rescue, Yp Topo-I inh, PrP 5UTR inh)
Cc1ccc(S(=O)(=O)N[C@H]2CC[C@@H](CC(=O)NCc3ccncn3)O[C@@H]2CO)cc1	none (no result: FadD28 FP inh, PfHsp40 rescue, Yp Topo-I inh, PrP 5UTR inh)
C[C@@H]1CN([C@H](C)CO)C(=O)c2cc(Br)cnc2O[C@H]1CN(C)C(=O)c1cccnc1	none (no result: FadD28 FP inh, PfHsp40 rescue, Yp Topo-I inh, PrP 5UTR inh)
COc1ccc(C2CC(=O)C3=C(C2)NC(C)=C(C(=O)Nc2ccccc2C)C3c2coc3ccc(C)cc3c2=O)cc1OC (configuration not stated)	PfHsp40 rescue 63
C[C@@H]1CN([C@H](C)CO)C(=O)c2cc(C#Cc3ccc(F)cc3)cnc2O[C@H]1CN(C)CC1CCOCC1	none (no result: FadD28 FP inh, PfHsp40 rescue, Yp Topo-I inh, PrP 5UTR inh)
O=C(N/N=C/c1ccc(O)cc1)c1cccc(N/N=C/c2ccc(O)cc2)c1	none
S=C(Nc1cccc(Cl)c1)Nc1cccc2cnccc12	PfHsp40 rescue 31.4 (no result: Mtb BioA inh)
O=C(CSc1nccn(-c2cccc(F)c2)c1=O)Nc1ccc(Cl)cc1F	PfHsp40 rescue 173
COc1ccc(C(=O)NCC2CCCO2)cc1S(=O)(=O)N1CCCc2ccccc21 (configuration not stated)	none (no result: Mtb BioA inh)
CCC(=O)N1C[C@H](C)[C@H](OC)CN(C)C(=O)c2cc(NS(C)(=O)=O)ccc2OC[C@@H]1C	none (no result: FadD28 FP inh, PfHsp40 rescue, Yp Topo-I inh, PrP 5UTR inh)
COC(=O)[C@H]1[C@H](CO)[C@H]2Cn3c(ccc(/C=C/c4ccccc4)c3=O)[C@H]2N1CCC(F)(F)F	none (no result: FadD28 FP inh, PfHsp40 rescue, Yp Topo-I inh, PrP 5UTR inh)
CCCCNC(=O)c1sc(=S)n2c1[nH]c(=O)c1ccccc12	FadD28 FP inh 24.3
N#Cc1c2ccc(O)cc2n2ccccc12	PfHsp40 rescue 55.2 (no result: Mtb BioA inh)
COc1cc(/C=N/NC(=Nc2ccc(C)cc2)c2nc3ccccc3s2)ccc1O	PrP 5UTR inh 77
C[C@H]1CN([C@@H](C)CO)C(=O)c2cc(C#CCN(C)C)cnc2O[C@H]1CN(C)C(=O)c1ccc(F)cc1	none (no result: FadD28 FP inh, PfHsp40 rescue, Yp Topo-I inh, PrP 5UTR inh)
COc1ccc(CN(C)C[C@@H]2OCCCC[C@@H](C)Oc3ccc(NC(=O)Nc4c(C)noc4C)cc3C(=O)N([C@H](C)CO)C[C@@H]2C)cc1	none (no result: FadD28 FP inh, PfHsp40 rescue, Yp Topo-I inh, PrP 5UTR inh)
O=C1C=C(Nc2ccccc2O)c2ccccc2C1=O	PfHsp40 rescue 74
CC1CCN(c2ccc(-c3cccs3)nn2)CC1	PrP 5UTR inh 80
CCCC1COC(Cn2cncn2)(c2ccc(Cl)cc2Cl)O1 (configuration not stated)	PfHsp40 rescue 134
CCCCCCSc1ccc([C@@H]2[C@H]3C(=O)N(C)C(=O)[C@H]3[C@]3(C(=O)OC)CCCCN23)cc1OC	none
CN(c1ccc(C(=O)NCCSCc2ccc(Cl)cc2)cc1)S(=O)(=O)c1ccccc1	none (no result: Mtb BioA inh)
O=C(C[C@@H]1CC[C@H]2[C@@H](COC[C@H](O)CN2CCc2ccccc2)O1)NCc1ccc(F)cc1	none (no result: FadD28 FP inh, PfHsp40 rescue, Yp Topo-I inh, PrP 5UTR inh)
COc1ccc(NCc2nc3ccccc3n2CCOc2ccccc2)cc1	none
C[n+]1c2ccccc2nc2ccc(NCCO)cc21	FadD28 FP inh 44
COCC(=O)Nc1ccc2c(c1)C(=O)N(C)C[C@@H](OC)[C@H](C)CN(CCc1ccccc1)[C@@H](C)CO2	none (no result: FadD28 FP inh, PfHsp40 rescue, Yp Topo-I inh, PrP 5UTR inh)
O=C1c2ccccc2C(=O)c2c(O)c(O)cc(O)c21	FadD28 FP inh 47, PfHsp40 rescue 179
O=Nc1c(O)n(Cc2ccc(Cl)cc2Cl)c2ccccc12	PfHsp40 rescue 90
